High-throughput results: PubChem, National Center for Advancing Translational Sciences (NCATS)
SW480 rerep: DNA re-replication induction in SW480 cells; AID 624297; Potency, µM (doses to about 46.1 µM), for inactives: at the top dose re-replication activation, actives largely listed as activators; SW480 DNA re-replication, Hoechst DNA content imaging, 48 h; actives 1.8% (n = 340,000); also: % of control where 0% means no effect; nearly all actives have a fitted effect of over 55% in size
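Readout is total intensity of Hoechst-stained nuclei, excited at 405 nm and collected at 500-530 nm. Compound treatment lasted 48 hr at 37 C in 5% CO2 before staining.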
KB-V1 MDR tox: KB-V1 MDR subline cytotoxicity; KB-V1 MDR cells viability, CellTiter-Glo, 72 h; Potency, µM (top dose mostly 46.1 µM), usual class: cytotoxic; actives 3.4% (n = 400,000); AID 1347076; also: % is scaled to controls: 0 for no effect and ±100 for the full control effect; nearly all actives have a fitted effect of over 60% in size
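Luminescent ATP read-out (CellTiter-Glo, 10 min) measures survival of drug-selected KB-V1 MDR cells after 72 h, 37 degrees C compound exposure. Medium: phenol-red-free DMEM, 10% FBS. Values from fitted concentration-response curves.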
MCF10A rereplic: inducers of DNA re-replication in MCF 10A breast cells. MCF 10A DNA re-replication, Hoechst nuclear intensity, 48 h. Potency, µM (top dose mostly 46.1 µM), inactives show at the highest dose activity, positive = re-replication, hits mostly activators. actives 2.9% (n = 350,000). AID 624296; also: % of control where 0% means no effect; nearly all actives have a fitted effect of over 50% in size
ALOX12 inh: ALOX12 (human) lipoxygenase inhibition | AID 1671190 | actives 1.1% (n = 580,000) | P18054 | purified 12hLO, xylenol orange hydroperoxide absorbance | Potency, µM (doses to about 108 µM), for the others: top-dose activity change, negative = inhibition, usual class: inhibitors; also: % is scaled to controls: 0 for no effect and ±100 for the full control effect
Target sequence (P18054 whole entry, looked up): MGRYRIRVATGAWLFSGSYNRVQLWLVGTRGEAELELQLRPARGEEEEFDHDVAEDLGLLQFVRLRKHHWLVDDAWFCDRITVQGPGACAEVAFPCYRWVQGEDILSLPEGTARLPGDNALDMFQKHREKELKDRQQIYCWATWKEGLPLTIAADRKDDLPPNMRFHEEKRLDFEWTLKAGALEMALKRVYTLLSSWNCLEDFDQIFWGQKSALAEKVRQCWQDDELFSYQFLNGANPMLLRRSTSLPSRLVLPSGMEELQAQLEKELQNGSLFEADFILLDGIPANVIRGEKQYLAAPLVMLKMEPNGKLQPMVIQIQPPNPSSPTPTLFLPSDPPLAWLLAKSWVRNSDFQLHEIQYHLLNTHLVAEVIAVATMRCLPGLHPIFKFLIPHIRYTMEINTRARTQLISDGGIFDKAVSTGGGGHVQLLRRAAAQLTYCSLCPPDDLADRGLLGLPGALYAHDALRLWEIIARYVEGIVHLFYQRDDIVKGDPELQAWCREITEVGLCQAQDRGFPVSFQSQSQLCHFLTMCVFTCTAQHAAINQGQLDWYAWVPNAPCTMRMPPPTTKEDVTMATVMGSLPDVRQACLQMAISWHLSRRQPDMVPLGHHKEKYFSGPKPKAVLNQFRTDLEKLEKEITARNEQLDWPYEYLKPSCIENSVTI
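Hydroperoxide product was detected by ferrous iron/xylenol orange as the 573 to 405 nm absorbance ratio. Arachidonic acid at 40 uM (final) was turned over for 30 min at room temperature by 150 nM human 12hLO, pH 7.0 Hepes buffer, after 15 min compound preincubation.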
KB-3-1 cytotox: KB-3-1 parental cell cytotoxicity; KB-3-1 viability, CellTiter-Glo ATP luminescence, 72 h; Potency, µM (series often up to 46.1 µM), most hits filed as cytotoxic; actives 1.4% (n = 400,000); also: % is scaled to controls: 0 for no effect and ±100 for the full control effect; nearly all actives have a fitted effect of over 60% in size
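KB-3-1 parental drug-naive adenocarcinoma cells in DMEM/10% FBS, incubated 72 h at 37 C with pin-transferred compounds across a concentration series. Viability by CellTiter-Glo luminescence; concentration-response curves fitted after normalization.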
PINK1 modulator: PINK1 expression modulation. Potency, µM (doses to about 76.6 µM), for the others: top-dose activation (PINK1 increase), hits mostly activators. AID 624263. PINK1 immunofluorescence, high-content cytometry, 24 h. actives 0.2% (n = 410,000); active = well fitted activation curve with a large enough effect; inconclusive = small, poorly fitted or top-dose-only effect; cell line not stated here; also: % of control where 0% means no effect; nearly all actives have a fitted effect of over 65% in size
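Fluorescence from anti-PINK1 antibody, together with nuclear and cell stains, was scanned on a laser-scanning cytometer. Before staining, stable-line cells were incubated 24 hours with compounds at 5 concentrations; primary antibody 12 h at 10 degrees C.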
An asterisk follows results filed as active; i = inactive; u = inconclusive; x = no result shown; ! = a repeat was not active; [ ] = dose if it differs, or a comment. Rows were chosen to be rich in hits. Some 5.8% of all compounds tested hit in one or more screens of this group. Unless noted, calls follow the shape of the dose curve; as a rule, active = well fitted curve in the direction sought with a large enough effect; inconclusive = small, poorly fitted or top-dose-only effect, or another doubt; inactive = no such curve, though single readings can be large; an effect the other way counts as inactive or inconclusive. Potency is read from the fitted curve at half-maximal effect.

SMILES	SW480 rerep	KB-V1 MDR tox	MCF10A rereplic	ALOX12 inh	KB-3-1 cytotox	PINK1 modulator
Cc1ccc(-c2cc(-c3ccc(C)cc3)[n+](-c3ccccc3)c(-c3ccc(C)cc3)c2)cc1	u	i	u	x	5.8µM*	-1.1%
O=C1NC(=S)NC(=O)C1c1ccccc1	-6.9%	i	-30.8%	31.6µM*	i	1.1%
CCOC(=O)[C@]12Cc3cc(OC)ccc3[C@H]1N(C1CCCCC1)C(=O)c1ccccc12	x	2.31µM*	x	-69.0%	3.26µM*	-0.6%
CCOc1cc(CN2CCN(C(=O)Cc3ccccc3)CC2)ccc1OC	2.9%	u	1.2%	0.501µM*	i	0.1%
COC(=O)C1=C(c2ccccc2OCc2ccccc2)C[C@@H]2CC[C@H]1N2C(=O)NCCc1ccc(F)cc1	5.8µM*	i	11.2%	0.6%	u	5.2%
Cc1ccc(-c2cc(-c3ccc(C)cc3)[n+](-c3ccc(C(=O)[O-])cc3)c(-c3ccc(C)cc3)c2)cc1	-2.9%	i	u	u	i	u
CC(=O)O[C@@H]1/C=C/[C@](C)(O)C[C@@H](C)C/C=C/[C@H]2[C@@H]3O[C@]3(C)[C@@H](C)[C@H]3[C@H](Cc4ccccc4)NC(=O)[C@@]312	2.59µM*	i	1.46µM*	x	i	17.5%
Nc1c2c(nc3sc4c(c13)CCCCC4)CCCC2	-2.2%	u	u	10.4%	29.1µM*	u
CCOC(=O)c1ccc(-[n+]2c(-c3ccccc3)cc(-c3ccccc3)cc2-c2ccccc2)cc1	u	i	u	x	i	u
COc1cc(C2c3cc4c(cc3CC3COC(=O)C32)OCO4)cc(OC)c1O (configuration not stated)	0.164µM*	u	u	u	i	1.7%
CC(C)NC(=O)NC[C@H]1C[C@@H]2CCN1C[C@@H]2CN1CCCCC1	x	x	x	22.8%[176 µM]	x	x
O=C(CC1CCCC1)N1[C@H]2CC[C@@H]1c1cnc(-c3ccc(F)cc3)nc1C2	x	x	x	8.5%	x	x
CC(=O)O[C@H]1CCC2C3CCC4=CC(=O)CCC4=C3C=C[C@@]21C (some centres not stated)	-7.7%	8.2µM*	16.2%	-10.5%	u	-0.8%
CCC(C)C1NC(=O)C2CCCN2C(=O)C(CC(C)C)OC(=O)CCNC(=O)C(C)N(C)C(=O)C(C(C)C)N(C)C1=O (configuration not stated)	11.6µM*	i	u	11.4%	4.61µM*	-2.4%
CCN1CCN(C(=O)Cc2ccc(Nc3ncc(F)c(Nc4ccc(C(=O)Nc5ccccc5Cl)cc4)n3)cc2)CC1	x	x	x	3.85µM*	x	x
Cc1ncc2c(n1)C[C@@H]1CC[C@H]2N1C(=O)c1ccc(C(C)C)cc1	x	x	x	29.8%	x	x
N#Cc1cnn2c(C(F)F)cc(-c3ccc(F)cc3)nc12	x	x	x	21.1%	x	x
COc1cc(C2SCC(=O)Nc3[nH]ncc32)ccc1OCC(C)C (configuration not stated)	x	x	x	-6.3%	x	x
O=c1[nH]c2ccccc2n1C1CCN(C(c2cccc3ccccc23)c2nnnn2Cc2ccccc2)CC1 (configuration not stated)	x	i	x	-8.6%	u	0.2%
CN(CCc1ccccn1)C[C@H]1CN2CC[C@H]1C[C@@H]2CNS(=O)(=O)c1ccccc1	x	x	x	5.4%[176 µM]	x	x
CCN1C(=O)C(=C2C=C(C)OC(C)=C2)C(=O)N(CC)C1=S	-8.8%	i	u	-6.7%	i	6.6%
Cn1cc(C(=O)Cn2cnc3ccccc32)c2ccccc21	x	x	x	37.4%	x	x
c1ccc2c(CN3CCCCCC3)c[nH]c2c1	0.3%	i	-7.2%	-18.8%	14.6µM*	-2.4%
C=C1C(=O)OC2CC3(C)OC3C3OC3C3=CC(OC3=O)C12 (configuration not stated)	x	x	x	19.0%	x	x
CCOC(=O)[C@]12Cc3cc(OC)ccc3[C@H]1N(C)C(=O)c1ccccc12	x	u	x	-28.5%	u	1.1%
SMILES	SW480 rerep	KB-V1 MDR tox	MCF10A rereplic	ALOX12 inh	KB-3-1 cytotox	PINK1 modulator
COc1ccc(-c2cn(C[C@H]3C[C@@H]4CCN3C[C@@H]4C(=O)NC(C)C)nn2)cc1	x	x	x	19.8%[176 µM]	x	x
COc1ccc(Cn2c(O)c(C=Nc3c(C)n(C)n(-c4ccccc4)c3=O)c(=O)[nH]c2=O)cc1	u	i	u	-4.4%	i	1.0%
CCC(=Nc1cc(OC)ccc1OC)c1c(O)[nH]c(=O)[nH]c1=O	1.6%	2.59µM*	15.6%	u	5.8µM*	-10.2%[38.3 µM]
Cc1ccc(-c2cc(-c3ccc(C)cc3)[n+](C)o2)cc1	-696.9%	i	-47.9%	-7.2%	2.91µM*	27.0%
COc1ccc(OCC(=O)N2CCN(Cc3c[nH]c4ccccc34)CC2)cc1	-2.8%	16.4µM*	15.2%	u	i	5.9%
COC[C@H]1CCCN1C[C@H]1CN2CC[C@H]1C[C@@H]2CNC(=O)c1ccc(N(C)C)cc1	x	x	x	24.8%[176 µM]	x	x
CCCCCn1c(=O)c(C(=O)NCc2ccncc2)c(O)c2ccccc21	u	2.59µM*	u	13.1%	5.8µM*	3.2%
CNc1cc(N2CCN(C)CC2)ccc1[N+](=O)[O-]	1.1%	i	17.3%	-6.6%	i	0.2%
CCOC(=O)c1cccc(-[n+]2c(-c3ccccc3)cc(-c3ccccc3)cc2-c2ccccc2)c1	u	i	0.6%	-19.7%	u	25.1µM*
CCN1CCN(C(=O)COc2ccc3c(=O)c(-c4ccccc4)coc3c2)CC1	x	x	x	2.0%	x	x
COc1cc2c(c(OC)c1OC)-c1ccc(O)cc1[C@@H](NC(C)=O)CC2	u	i	u	-1.6%	0.0164µM*	7.8%
CSCCC(c1nnnn1-c1ccc2c(c1)OCCO2)N1CCC(n2c(=O)[nH]c3ccccc32)CC1 (configuration not stated)	x	u	x	-29.1%	i	2.2%
COc1cc(CN2CC3CC(C2)c2cccc(=O)n2C3)cc(OC)c1OC (configuration not stated)	1.0%	i	25.9µM*	u	i	-1.7%[38.3 µM]
C[n+]1c(-c2ccccc2)c2cc(N)ccc2c2ccc(N)cc21	-96.7%	i	-26.4%	u	2.91µM*	-1.2%
O=C(CCc1nc2ccccc2s1)N1[C@H]2CC[C@@H]1c1cnc(-c3ccc(F)cc3)nc1C2	x	x	x	22.3%	x	x
COc1cccc(CC(=O)N2[C@H]3CC[C@@H]2c2cnc(-c4ccccc4)nc2C3)c1	x	x	x	35.6%	x	x
C/C(CC(c1ccccc1)c1c(O)c2ccccc2oc1=O)=N\NC(N)=S (configuration not stated)	16.4µM*	u	-31.0%	-9.2%	i	4.8%
Cc1ccc(C)c(S(=O)(=O)N2[C@H]3CC[C@@H]2c2cnc(-c4ccc(F)cc4)nc2C3)c1	x	x	x	-16.9%	x	x
ClCCN(CCCl)c1ccc(-n2cnc3c(Cl)ncnc32)cc1	8.2µM*	i	2.91µM*	-1.0%	u	-1.6%
